# SRC3 inh: SRC3 coactivator transcriptional activity inhibitors, primary screen, cell-based, luminescence | actives 0.17% (n = 360,000) | Nuclear receptor coactivator 3 (Homo sapiens), Q9Y6Q9 | HEK293 GAL4-SRC3 luciferase reporter | AID 588352, 2011 | inhibition, % at 3.6 µM;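 active = inhibition above a per-campaign cutoff, the mean of all compounds plus 3 SD, cut at about 60% in these data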;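 also: 0% = DMSO-treated cells and 100% = gossypol-treated cells at 36 µM; higher means less SRC3-driven luciferase light from the GAL4 reporter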
# NCOA2 inhibitor: inhibition of GAL4-SRC2 driven luciferase reporter, primary screen, SRC2 inhibitor project, cell-based, luminescence; Nuclear receptor coactivator 2 (Homo sapiens), Q15596; HEK293 GAL4-SRC2 luciferase reporter; inhibition, % at 9 µM; actives 0.17% (n = 370,000);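 active = inhibition above the mean inhibition of all tested compounds plus 3 SD, set per campaign, cut at about 52% in these data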;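 also: 0% = DMSO treated cells and 100% = cells given Gossypol at 36 µM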
# COUP-TFII inh: NR2F2 transcriptional activity inhibitors, primary screen, cell-based, luciferase reporter, HEK293T, luminescence; AID 686940, 2013; HEK293T NGFI-A luciferase reporter; actives 0.7% (n = 370,000); inhibition, % at 8.6 µM;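 active = inhibition above a per-plate cutoff, mean inhibition of test wells between control levels plus 3 SD, cut at about 38% in these data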;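 also: cells cotransfected with COUP-TFII expression vector driving the NGFI-A reporter; 0% = median of COUP-TF2 test wells and 100% = reporter-only cells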
# NR5A2 inv ag: LRH-1 (NR5A2) inverse agonists, primary screen, cell-based, luminescence, HEK293T, StAR-luciferase reporter. Nuclear receptor subfamily 5 group A member 2 (Homo sapiens), O00482. LRH-1 transfected, 24 h. inhibition, % at 3.6 µM. actives 0.13% (n = 360,000). AID 602396, 2012;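 active = inhibition above the mean inhibition of all tested compounds plus 3 SD, cut at about 73% in these data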;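 also: 0% = DMSO wells and 100% = reporter-only cells lacking LRH-1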
# SRC1 inh: SRC1 coactivator transcriptional activity inhibitors, primary screen, cell-based, luminescence; HEK293 GAL4-SRC1 luciferase reporter; inhibition, % at 3.6 µM; actives 0.12% (n = 360,000); AID 588354, 2011;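 active = inhibition above the campaign mean plus 3 SD, with each screening campaign given its own cutoff, cut at about 60% in these data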;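 also: 0% = DMSO treated cells and 100% = gossypol at 36 µM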
# GalR3 antagonist: GalR3 antagonists in HEK293 cells, primary screen, cell-based, fluorescence readout. HEK293 GalR3-CNG cAMP membrane potential fluorescence; galR3 body fused to GalR1 C-terminus. inhibition, % at 3 µM. actives 0.44% (n = 360,000). Galanin receptor type 3 (Homo sapiens), O60755;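 active = inhibition above the screen-wide average plus 3 SD, cut at about 13% in these data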;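 also: forskolin and galanin both at EC90 stimulate the cells; cAMP rise reported by CNG channel membrane potential dye signal; 0% = forskolin plus galanin with DMSO and 100% = forskolin alone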
# Gal4-VP16 ctr: Gal4-VP16 luciferase reporter inhibitors, counter-screen for COUP-TFII antagonist project, cell-based, luminescence, HEK293; actives 25% (n = 2,500); AID 687007, 2013; shares compounds with COUP-TFII inh; inhibition, % at 8.5 µM; in the data active = inhibition above about 13%
# COUP-TFII conf: NR2F2 transcriptional activity inhibitors, confirmation, cell-based, luciferase reporter, HEK293, triplicate. actives 45% (n = 2,500). shares compounds with COUP-TFII inh. AID 687008, 2013. HEK293 NGFI-A luciferase reporter, luminescence. inhibition, % at 8.5 µM;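 active = mean inhibition over three repeats above a set limit taken from the earlier primary screen, cut at about 38% in these data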;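 also: 100% = cells given the luciferase reporter alone without the COUP-TF2 vector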
# * marks the source's active call; other numbers are inactive results; · = no result shown. In the library only some 1.1% were active in any assay of this set; here they are far more common.
SMILES,SRC3 inh,NCOA2 inhibitor,COUP-TFII inh,NR5A2 inv ag,SRC1 inh,GalR3 antagonist,Gal4-VP16 ctr,COUP-TFII conf
C=CCCC1CN(Cc2ccc(OC)cc2)S(=O)(=O)c2c(NCc3cc(OC)c(OC)c(OC)c3)cccc2O1 (stereo unspecified),·,-7,43*,·,·,-6,0,28
Clc1cccc(C[n+]2cc(-c3ccccc3)n3c2CCC3)c1,-5,-8,-2,-5,15,3,·,·
CCC(C)Nc1nc(C)nc2c1nnn2Cc1ccccc1 (stereo unspecified),·,1,-1,·,·,·,·,·
C[C@H]1[C@@H](NC(=O)C2CCC2)CC[C@@]23CCCN2C(=O)CCC[C@@H]13,·,·,-8,·,·,·,·,·
O[C@H](COc1ccc(Cl)cc1)CN1CCC(C(O)(c2ccccc2)c2ccccc2)CC1,·,-9,-1,·,·,·,·,·
Cc1ccc(C)c(S(=O)(=O)N2CCN(C(=O)c3cc(S(=O)(=O)NCc4ccccc4)ccc3C)CC2)c1,12,14,-1,11,5,-6,·,·
NCCN1C(=O)S/C(=C\c2ccc3c(c2)OCO3)C1=O,31,69*,76*,23,13,-9,27*,34
CN(c1cccc(NC(=O)c2ccc(N(C)S(=O)(=O)c3ccccc3)cc2)c1)S(C)(=O)=O,23,12,63*,28,21,-7,-5,28
CCC(=O)c1ccc(OCc2ccccc2)c(OC)c1,-84,-14,-72,-117,-72,-5,·,·
Cc1ccc(NC(=O)CSc2ccccn2)cc1S(=O)(=O)N1CCOCC1,3,-18,13,5,-3,-4,·,·
COC(=O)c1cc(-c2ccc(Oc3ccccc3)cc2)c(=O)n2c1CCC2,·,-2,-12,·,·,·,·,·
CCOC(=O)Cc1csc(NC(=O)/C=C/c2cccc(Br)c2)n1,26,16,58*,2,14,-5,-7,14
NNc1ncnc2scc(-c3ccc(Cl)cc3)c12,23,10,13,14,17,-4,·,·
CC(=O)Nc1ccc(NC(=O)c2ccc(-c3c(C)noc3C)c3ccoc23)cc1,-11,-64,-76,17,-9,-5,·,·
COc1ccc(-c2nc(C#N)c(NCCc3ccccc3)o2)cc1OC,-46,-31,-18,-67,-44,4,·,·
Nc1ccc(-c2cc3ccccc3oc2=O)cc1,65*,85*,88*,56,42,-11,81*,80*
Cc1cc(C)nc(SCC(=O)Nc2ccc(N3CCOCC3)c(Cl)c2)n1,8,8,42*,59,8,-1,18*,40*
CCOC(=O)Cc1csc(NC(=O)/C=C/c2ccc(Cl)cc2)n1,-11,-2,44*,-14,-1,-6,-66,5
COc1cc(C(=O)N(C)CCOc2ccccc2)ccc1OCC(=O)Nc1cccc(C(F)(F)F)c1,14,28,57*,-14,6,-4,8,22
O=C(Nc1ccc(Cl)cc1)/C(=C/c1cccc(O)c1)c1nc2ccccc2s1,27,55*,66*,53,6,-2,40*,54*
Cc1ccc(C(=O)Sc2cccccc2=O)cc1,75*,94*,49*,61,1,-10,89*,92*
O=[N+]([O-])c1ccc(NCCCN2CCC(C(O)(c3ccccc3)c3ccccc3)CC2)cc1,·,8,-31,·,·,·,·,·
Cn1c(SCC(=O)N2CCN(c3ccccc3)CC2)nnc1-c1c[nH]c2ccccc12,10,9,32,16,15,·,·,·
COCCCNC(=O)c1nnn2c1nc(N)c1cc(Cl)ccc12,·,-37,-16,·,·,-6,·,·
CCn1cc(CCCC(=O)NCc2cccc(OC)c2)c2ccccc21,5,-16,38*,-6,-37,-9,-5,7
SMILES,SRC3 inh,NCOA2 inhibitor,COUP-TFII inh,NR5A2 inv ag,SRC1 inh,GalR3 antagonist,Gal4-VP16 ctr,COUP-TFII conf
CCC(=O)c1ccc(OCC(=O)NC2CCCC2)cc1,2,10,-4,-17,-10,-2,·,·
CC(C)(C)c1ccc(C(=O)Nc2cc(Cl)ccc2-c2nn[nH]n2)cc1,·,·,-13,·,·,·,·,·
C/C(CC(C)(C)C1CCCCC1)=N\NC(N)=S,62*,40,59*,70,41,-3,17*,64*
CCc1ccc(OCC(=O)Nc2ccncc2)c(Br)c1,-63,-16,4,-42,-77,-12,·,·
c1ccc(-n2cnnc2SCc2cn3ccsc3n2)cc1,-21,-16,-3,-10,-10,-3,·,·
CCCOc1ccc(Cn2cnc3ccccc32)cc1,15,17,38*,45,0,-5,-17,20
CCCCOC(=O)c1[nH]c2c(c1C)C(=O)CC(c1cc(OC)c(OC)c(OC)c1)C2 (stereo unspecified),41,3,71*,28,31,0,12,63*
O=C(c1cc(COc2ccc(F)cc2Cl)on1)N1CCC(c2ccncc2)CC1,13,11,39*,17,1,-7,-10,26
C=CCNC(=S)N/N=C/c1ccc(C(F)(F)F)cc1,10,11,43*,12,17,-4,-3,28
O=C(NC1CC1)c1cccc(S(=O)(=O)Nc2ccccc2F)c1,12,-39,-9,23,-6,-6,·,·
CCOC(=O)CC[C@@H]1CC[C@]2(CCCN(C(=O)c3ccno3)C2)O1,·,-9,-3,·,·,·,·,·
CC(C)(C)[C@H]1C=C(C(=O)Nc2ccccc2)O[C@@H](OCCCCO)C1,39,30,63*,51,32,-5,-28,16
Nc1ccc(Oc2cccc(Oc3ccc(N)cc3)c2)cc1,44,86*,77*,67,44,-1,77*,74*
Cc1ccc(S(=O)(=O)N2CCN(c3ncccn3)CC2)cc1C,-6,-24,2,4,-4,-6,·,·
Nn1cnnc1SCC(=O)Nc1ccc(C2CCCCC2)cc1,-41,-6,-8,-40,-38,-1,·,·
